Shown are actives, neighbours in structure and some others; about 2.3% of the full set was active somewhere.
CHRM1 antagonist: human M1 muscarinic receptor antagonists, primary screen, CHO-K1 cells, Fluo-8 calcium fluorescence, 1536-well. CHO-K1 hM1, ACh EC80 antagonist. 360,000 tested, 1.3% active. Muscarinic acetylcholine receptor M1 (Homo sapiens), P11229. inhibition, % at 3 µM;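 active = percent inhibition above its own plate's cutoff, namely the mean of that plate's compound wells plus 3 SD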;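 note: peak over basal fluorescence ratio during 140 s after agonist addition; 0% = ACh EC80 plus DMSO and 100% = DMSO alone without agonist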
Target sequence (P11229 whole entry, looked up): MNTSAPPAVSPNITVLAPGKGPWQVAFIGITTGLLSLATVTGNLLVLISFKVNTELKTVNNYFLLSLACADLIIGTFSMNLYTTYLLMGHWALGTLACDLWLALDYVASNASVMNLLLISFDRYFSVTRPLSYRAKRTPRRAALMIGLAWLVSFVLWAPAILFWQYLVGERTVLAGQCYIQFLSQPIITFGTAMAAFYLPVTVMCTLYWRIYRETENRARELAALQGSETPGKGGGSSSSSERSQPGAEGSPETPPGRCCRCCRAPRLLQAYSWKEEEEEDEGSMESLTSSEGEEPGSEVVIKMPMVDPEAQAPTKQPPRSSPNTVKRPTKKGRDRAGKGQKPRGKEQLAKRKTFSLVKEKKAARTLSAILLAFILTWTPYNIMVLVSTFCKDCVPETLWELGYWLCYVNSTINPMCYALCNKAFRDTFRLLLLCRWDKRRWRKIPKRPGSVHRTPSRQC
M1 PAM: human M1 muscarinic receptor positive allosteric modulators, primary screen, CHO-K1 cells, Fluo-8 calcium fluorescence, 1536-well; CHO-K1 hM1, ACh EC20; 0% = ACh EC20, 100% = maximal ACh; 360,000 tested, 0.088% active; AID 588819, 2011; Muscarinic acetylcholine receptor M1 (Homo sapiens), P11229; activation, % at 3 µM; in the data active = activation above about 19%, passing the limit was not always enough
CHO-K1 Ca PAM: nonselective calcium activators in parental CHO-K1 cells, primary screen, counter-screen for M1 PAM project, cell-based, Fluo-8 calcium fluorescence, full deck, 1536-well. ATP EC20; 0% at ATP EC20, 100% at ATP max. activation, % at 3 µM. 360,000 tested, 0.02% active;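 active = activation above the run cutoff, the mean activation of all test compounds plus 3 SD, cut at about 40% in these data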;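 note: peak over basal fluorescence ratio in a 140 s read after ATP addition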
CHRM1 agonist: human M1 muscarinic receptor agonists, primary screen, Fluo-8 calcium fluorescence, CHO-K1 cells, HTS; Muscarinic acetylcholine receptor M1 (Homo sapiens), P11229; 360,000 tested, 0.33% active; CHO-K1 hM1, agonist mode; 0% DMSO, 100% acetylcholine EC100; activation, % at 3 µM;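 active = activation above the run's mean compound activation plus 3 SD, cut at about 16% in these data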;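 note: peak over basal fluorescence ratio within a 140 s kinetic read after compound addition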
CHO-K1 Ca ag: counter-screen for M1 agonists: effect in parental CHO-K1 cells | AID 602248, 2012 | activation, % at 3 µM | 360,000 tested, 0.48% active | Fluo-8 calcium fluorescence; scaled to maximal ATP response, vehicle zero; in the data active = activation above about 15%;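 note: untransfected CHO-K1 host cells lacking M1 receptor as counterscreen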
CHO-K1 Ca antag: counter-screen for M1 antagonists: effect in parental CHO-K1 cells; ATP-induced calcium, Fluo-8 fluorescence; 360,000 tested, 0.6% active; inhibition, % at 3 µM;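 active = inhibition above a per-plate cutoff, the plate's mean sample inhibition plus 3 SD, cut at about 24% in these data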;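 note: 0% = DMSO plus EC80 ATP and 100% = DMSO alone without ATP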
An asterisk follows results filed as active; . = not tested or not shown.

SMILES | CHRM1 antagonist | M1 PAM | CHO-K1 Ca PAM | CHRM1 agonist | CHO-K1 Ca ag | CHO-K1 Ca antag
CCOc1ccc(/C=C/C(=O)c2ccccc2)cc1 | -8 | 8 | 7 | -4 | 0 | -22
CCCCn1nnnc1C(c1ccccc1)N1CCN(c2ccc(C)cc2)CC1 (centres undefined) | . | . | -11 | . | 0 | -3
CCn1cnc2sc(C(=O)Oc3cccc(C)c3)c(C)c2c1=O | -5 | 16 | 17 | -8 | 15* | 3
Cc1ccccc1-c1nc(NCCN(C)C)nc2ccsc12 | 88* | -29 | 8 | -8 | 1 | 1
Cc1ccc(C)c(-c2cc(C(=O)Nc3nccs3)c3ccccc3n2)c1 | 33* | -12 | -4 | -3 | 4 | 4
O=C(Nc1cccc(C(F)(F)F)c1)c1csc([C@@H]2O[C@H](CO)[C@H](O)[C@H](O)[C@H]2O)n1 | -18 | 6 | 15 | -1 | 1 | -5
Oc1cc(-c2cccnc2)cc2cccnc12 | 4 | -1 | -19 | -4 | -1 | 72*
O=C(C1CCCN(S(=O)(=O)c2cccs2)C1)N1CCc2ccccc2C1 (centres undefined) | -25 | 4 | 18 | 0 | 2 | -13
Cc1onc(-c2ccccc2)c1C(=O)NNC(=S)NC(=O)/C=C/c1ccccc1 | 5 | -10 | 6 | 40* | 21* | -7
Cn1c(=O)[nH]c(=O)c2c1nc(N1CCN(Cc3ccccc3)CC1)n2CCSc1ncccn1 | 33* | -14 | 3 | -5 | 5 | 4
COc1cc(C=CC(=O)OCC=Cc2ccc3c(c2)OCO3)cc(OC)c1OC | -7 | 17 | -11 | 9 | 1 | -9
O=c1ccn([C@@H]2O[C@H](CNS(=O)(=O)C3CC3)[C@@H](O)[C@H]2O)c(=O)[nH]1 | -1 | 5 | 3 | -1 | 0 | -11
COc1ccc(N2CCN(C(=O)Cn3nnc(-c4ccc(OC)c(OC)c4)n3)CC2)cc1 | -4 | 1 | -5 | -1 | 0 | -11
NC(=O)NC(=O)C(c1ccccc1)N1CCN(S(=O)(=O)Cc2ccccc2)CC1 (centres undefined) | 21 | -12 | 8 | -8 | 1 | -7
Cc1cccc(C)c1-n1nnnc1C(c1ccnc2ccccc12)N(CCN(C)C)Cc1ccccc1 (centres undefined) | . | . | 6 | . | 1 | -6
Cc1[nH]c2ccccc2c1C(=O)CN1C(=O)NC2(CC(C)CC(C)(C)C2)C1=O (centres undefined) | 12 | -2 | 11 | 10 | 35* | 8
Cc1ccn2c(=O)c(NC(=O)COc3ccccc3)c(C)nc2c1 | -15 | 13 | -3 | -1 | 0 | 20
O=C(NNC(=O)c1cnccc1C(F)(F)F)c1ccccc1 | -3 | 7 | 7 | 1 | 16* | 16
NC(=O)C(C1=CCCCC1)c1ccccc1 (centres undefined) | -10 | 5 | 6 | -2 | 0 | -6
COc1ccc(N2CCN(C(=O)Oc3ccc([N+](=O)[O-])cc3)CC2)cc1 | . | . | 11 | . | 7 | 0
CC1CCN(C2=C(NS(=O)(=O)c3ccc(Cl)cc3)C(=O)c3ccccc3C2=O)CC1 | -3 | 4 | 21 | -9 | 0 | -6
COCCCNC(=O)c1ccccc1Sc1ccc(NC(C)=O)nc1 | -2 | 4 | -14 | -6 | 0 | 24*
CN1/C(=C\C(=O)c2ccco2)C(C)(C)c2ccccc21 | 31* | -10 | 1 | 0 | 14 | 39*
O=C(c1cc2cc(F)ccc2[nH]1)N(Cc1cccnc1)CC1CCCN(C2CCCCC2)C1 (centres undefined) | 35* | -21 | 0 | -6 | 0 | -5
CC[C@]1(C(=O)OC)[C@H]2C(=O)N(C)C(=O)[C@H]2[C@H]2CN=C(SCC3CC3)N21 | -2 | 4 | 15 | -3 | 0 | -14
Cc1ccc(NS(=O)(=O)c2ccc(C(=O)NCc3ccncc3)cc2)cc1 | 2 | 5 | 6 | 18* | 15* | 5
COc1ccc(Nc2ncnc3c2c(C)c(C)n3CCO)cc1 | 13 | -7 | -5 | -7 | 1 | -2

Source: PubChem (The Scripps Research Institute Molecular Screening Center)
